Source: PubChem BioAssay (National Center for Advancing Translational Sciences (NCATS))
IMPase Li cell: qHTS Assay for Identifying the Cell-Membrane Permeable IMPase Inhibitors: Potentiation with Lithium; CHO-M1 cells, IP1 TR-FRET (IP-One), carbachol + lithium; Potency, µM (titrated, usually from 59.4 µM), without a hit: top-dose activity, negative = IMPase inhibition, usual class: inhibitors; 210,000 tested, 0.35% active;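 note: IP1 builds up when IMPase is blocked and the TR-FRET signal falls; plate controls were basal vehicle for no effect and high inhibitor control for full effect; nearly all actives have a fitted effect of over 50% in size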
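Concentration–response in CHO-M1 cells, lithium-potentiated; 30 min at 37C. IP1 detected by competitive TR-FRET after 10 min lysis at RT. Hill-fitted AC50.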
ERK EGF block: qHTS Assay for Inhibitors of the ERK Signaling Pathway using a Homogeneous Screening Assay; Stimulation with EGF. HEK293-V1b, EGF-stimulated phospho-ERK AlphaScreen. Potency, µM (doses to about 11.5 µM), without a hit: at the top dose activity change, negative = inhibition, hits mostly inhibitors. 130,000 tested, 0.41% active. AID 1454, 2008;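 note: plate controls were stimulated vehicle wells for no effect and unstimulated vehicle basal for full effect; nearly all actives have a fitted effect of over 55% in size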
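Cell line HEK293 (stable V1b), low serum overnight. Pretreatment: compound 30 min, 37C. EGF 25 nM, 5 min. Detection: SureFire AlphaScreen, 5 h RT. AC50 via standard Hill equation.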
KinaseGlo FLuc: Counterscreen for Luciferase (Kinase-Glo TM) Inhibition; 200,000 tested, 0.28% active; Potency, µM (doses to about 38.3 µM), for inactives: top-dose activity change, negative = inhibition, hits mostly inhibitors; Kinase-Glo luciferase, ATP luminescence, 8 min; Luciferin 4-monooxygenase (Photuris pensylvanica), Q27757; AID 1379, 2008; note: nearly all actives have a fitted effect of over 60% in size
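Recombinant Kinase-Glo luciferase, 10 uM ATP (linear range), luciferin; imidazole pH 7.2 / KCl / MgCl2 / Tween / BSA buffer; 8 min RT; luminescence.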
NPSR antag: qHTS Assay for Antagonists of the Neuropeptide S Receptor: cAMP Signal Transduction | CHO-NPSR cells, cAMP TR-FRET, antagonist mode | Potency, µM (titrated, usually from 38.3 µM), for inactives: at the highest dose activity change, negative = inhibition, actives largely listed as inhibitors | Q6W5P4 | 220,000 tested, 1% active; note: nearly all actives have a fitted effect of over 50% in size
Target sequence (Q6W5P4 whole entry, looked up): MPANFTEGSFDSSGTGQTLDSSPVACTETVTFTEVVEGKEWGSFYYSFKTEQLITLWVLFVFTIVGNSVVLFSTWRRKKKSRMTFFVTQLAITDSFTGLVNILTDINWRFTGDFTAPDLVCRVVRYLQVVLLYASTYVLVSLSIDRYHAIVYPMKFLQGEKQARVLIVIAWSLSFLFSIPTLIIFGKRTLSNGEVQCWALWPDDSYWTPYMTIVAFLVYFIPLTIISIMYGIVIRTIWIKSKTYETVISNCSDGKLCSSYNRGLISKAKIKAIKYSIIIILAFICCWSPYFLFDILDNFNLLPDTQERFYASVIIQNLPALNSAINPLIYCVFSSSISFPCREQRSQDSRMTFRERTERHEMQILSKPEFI
Active calls of the source: *; ? = inconclusive; nt = no result given; [ ] = remark or other dose. Shown are actives, neighbours in structure and some others; about 1.1% of the full set was active somewhere. Calls come from the whole dose curve; as a rule, active = well fitted curve in the direction sought with a large enough effect; inconclusive = small, poorly fitted or top-dose-only effect, or another doubt; inactive = no such curve, though single readings can be large; an effect the other way counts as inactive or inconclusive. Unless noted, % is set by controls: 0 for no effect and ±100 for the full control effect; potency is the fitted concentration of half-maximal effect.

SMILES	IMPase Li cell	ERK EGF block	KinaseGlo FLuc	NPSR antag
Cc1cc(C(=O)Nc2nc3ccc(S(C)(=O)=O)cc3s2)c(C)o1	23.3%[38.3 µM]	nt	?	28.7%[46.1 µM]
O=C(O)c1cc(S(=O)(=O)Nc2ccc(O)cc2)ccc1Cl	nt	nt	-1.5%	nt
O=C(O)C(S)[C@@H](S)C(=O)O (some centres undefined)	10.8%	3.7%	-4.7%	nt
S=c1[nH]nc(-c2cccnc2)o1	-29.9%[38.3 µM]	nt	16.1%	-12.6%[46.1 µM]
CCN1CCC(O)([C@H](C(=O)O)c2ccccc2)CC1	-1.9%	nt	-1.1%[7.66 µM]	nt
COc1ccc(N2CCC(CNC(=S)Nc3cccc(OC)c3)C2)cc1 (centres undefined)	-2.0%	?	-2.6%	-10.3%
C[C@H](NCCc1ccc(O)cc1)[C@@H](O)c1ccc(O)cc1	5.8%	-8.9%[25.7 µM]	0.1%[17.1 µM]	nt
COc1ccccc1-c1cn[nH]c1-c1ccc(OCc2ccccc2)cc1O	nt	-10.3%[57.5 µM]	nt	-26.5%
CC(=O)O[C@]1(C(C)=O)CC[C@H]2[C@@H]3C[C@H](C)C4=CC(=O)CC[C@]4(C)[C@H]3CC[C@@]21C	-0.8%	-4.6%[57.5 µM]	-3.1%	2.51µM*
N=c1c2c(-c3ccccc3)c(-c3ccccc3)n(Cc3ccco3)c2ncn1Cc1ccco1	26.8%[38.3 µM]	nt	-4.9%	10µM*
CN1/C(=C\C=C2/C(=O)Oc3ccccc3C2=O)C(C)(C)c2ccccc21	-5.0%	6.4%	1.2%	-17.3%
Oc1c(Br)cc(C=Nc2ccc3nc(-c4ccccc4)[nH]c3c2)c(O)c1Br	?	-4.1%[57.5 µM]	nt	10µM*
CSCC[C@@H](N)C(=O)O	-16.3%	nt	nt	nt
CC12C=CC(=O)C=C1CCC1C2=CCC2(C)C1CC[C@@H]2C(=O)CN1CCN(c2cc(N3CCCC3)nc(N3CCCC3)n2)CC1 (some centres undefined)	19.2%	nt	nt	nt
Cc1cccc(/C=C(\c2nc3ccccc3[nH]2)S(=O)(=O)c2ccccc2)c1	-8.1%	29.8%	4.3%	7.94µM*
CCC1(C)Cc2nc3[nH]c(=S)n(-c4ccc(C)cc4)c(=O)c3cc2CO1 (centres undefined)	8.91µM*	5.7%	3.4%	-27.9%
Cc1ccc(NC2=C/C(=N/S(=O)(=O)c3cccs3)c3ccccc3C2=O)cc1	22.0%	?	-27.2%	10µM*
Cc1cc2nc(-c3ccc(SCC(=O)Nc4ccc5c(c4)OCCO5)nc3)[nH]c2cc1C	?	nt	11.2µM*	-17.1%[46.1 µM]
O=C(CSc1ccc(-c2nc3ccccc3[nH]2)cn1)Nc1ccc2c(c1)OCCO2	8.91µM*	nt	-10.1%	-0.5%[46.1 µM]
Cc1ccsc1C(=O)N/N=C/c1ccc2c(c1)OCO2	8.2%	-15.5%	2µM*	7.4%
CCOC(=O)c1sc2nc(N3CCOCC3)c3c(c2c1N)CC(C)(C)N(C)C3	-11.7%[38.3 µM]	nt	-1.4%	-10.0%[46.1 µM]
O=[N+]([O-])c1cc(/C=N\Nc2nccs2)ccc1O	25.1%[38.3 µM]	nt	-20.5%	2.51µM*
Cc1occc1C(=O)N/N=C/c1ccc2c(c1)OCO2	nt	-22.8%[57.5 µM]	nt	-1.9%
O=C(/C=C/c1ccncc1)c1cc(Cl)ccc1O	nt	9.5%[57.5 µM]	nt	38.0%
COc1cc(/C=N/Nc2nncn2/N=C/c2ccc(O)c(OC)c2)ccc1O	9.3%	-17.2%	10µM*	-13.7%
SMILES	IMPase Li cell	ERK EGF block	KinaseGlo FLuc	NPSR antag
Cc1ccc(C2C3=C(CC(C)(C)CC3=O)N=C3c4ccccc4C(=O)C32)cc1 (centres undefined)	16.9%	0.0%	-0.7%	-49.1%
CC(=O)c1c(CC(=O)O)[nH]n(-c2nc3ccccc3s2)c1=O	17.1%[38.3 µM]	nt	6.31µM*	-17.2%[46.1 µM]
COc1ccccc1N1CCN(c2ccc(-c3ccccc3)nn2)CC1	14.5%[38.3 µM]	nt	8.91µM*	21.1%[46.1 µM]
CC(=O)O[C@@]1(C(C)=O)CCC2C3C=C(Cl)C4=CC(=O)CC[C@]4(C)C3CC[C@]21C (some centres undefined)	11.5%	11.6%	-3.4%	nt
N=c1c2c(-c3ccccc3)c(-c3ccccc3)n(Cc3ccccc3)c2ncn1CCCn1ccnc1	24.7%[38.3 µM]	nt	-2.2%	?
CN1CCN(c2ncc3nc(CCc4ccccc4)c(=O)n(C)c3n2)CC1	12.5%	nt	nt	nt
COCCN1C(=O)/C(=C/c2ccc(N3CCCC3)cc2C)SC1=S	11.4%	22.4µM*	-17.0%	21.2%
CCCSc1ccc2nc(-c3ccccc3)cn2c1	12.9%	?	10µM*	?
COCCCNC(=O)c1ccc2c3c(onc13)-c1ccccc1C2=O	nt	31.6µM*	nt	?
Cc1ccccc1CS(=O)(=O)c1nnc([C@H](Cc2ccccc2)NC(=O)OC(C)(C)C)o1	17.7%[38.3 µM]	nt	-2.8%	10µM*
CN(CCCNC(=O)c1cc2c(Cl)nc3ccccc3c2s1)Cc1ccccc1	9.6%	25.1µM*	0.2%	-20.3%
O=C1c2ccccc2CCC1CNCCc1ccc(O)cc1 (centres undefined)	15.2%	nt	nt	nt
COc1ccc(-c2cc(-c3ccccc3)c(C#N)c(=S)[nH]2)cc1	-22.7%	-0.9%	1.2%	12.6µM*
O=C(Nc1nc2ccccc2[nH]1)c1ccc(F)cc1	-4.8%[38.3 µM]	nt	?	-8.3%[46.1 µM]
O=C1C(NS(=O)(=O)c2ccc(Cl)cc2)=C(N2CCCCC2)C(=O)c2ccccc21	49.2%	14.1µM*	-16.1%	0.6%[46.1 µM]
S=c1[nH]nc(-c2cccc(Br)c2)o1	10µM*	nt	-0.5%	15.6%[46.1 µM]
COc1ccc(-c2cn[nH]c2-c2ccc(OCc3ccccc3F)cc2O)cc1OC	nt	31.6µM*	nt	?
CCc1c(C)nc2cc(-c3cc(OC)cc(OC)c3)nn2c1N1CCN(CCN2CCOCC2)CC1	-26.1%	7.5%	-3.1%	-16.3%
CCOC(=O)c1c(N)sc(C(=O)Nc2ccc3c(c2)OCO3)c1C	34.5%[38.3 µM]	nt	4.47µM*	?
CN1[C@@H]2CC(OC(=O)[C@@H](CO)c3ccccc3)C[C@@H]1[C@H]1O[C@H]12 (some centres undefined)	nt	nt	-2.0%[7.66 µM]	nt
NC(=O)C1CCN(C2=C(NS(=O)(=O)c3ccccc3)C(=O)c3ccccc3C2=O)CC1	nt	?	nt	10.9%[7.67 µM]
O=S(=O)(Nc1ncnc2sc3c(c12)CCC3)c1cc(F)ccc1F	nt	-12.2%[57.5 µM]	nt	30.3%
COc1ccc2nc(NC(=O)c3cc(C)oc3C)sc2c1	-0.2%	7.7%	12.6µM*	-15.7%
O=C(Nc1cccc(-c2nc3ncccc3o2)c1)c1sc2cc(Cl)ccc2c1Cl	11.2µM*	nt	-0.8%	-4.4%[46.1 µM]
COCCn1c(=NC(=O)c2ccc(S(=O)(=O)N3CCCc4ccccc43)cc2)sc2cc(S(C)(=O)=O)ccc21	-0.9%	13.1%	3.4%	-6.4%
CCc1ccccc1NC(=S)NCC1CCN(c2ccc(OC)cc2)C1 (centres undefined)	nt	14.1µM*	nt	-52.8%
COc1ccc(-c2cn[nH]c2-c2ccc(OCc3ccccc3)cc2O)cc1	nt	22.4µM*	nt	?
O=C(N/N=C/c1cn(-c2ccccc2)nc1-c1cc2ccccc2o1)c1ccncc1	10.0%	1.0%	0.1%	-26.0%
